Results: PubChem BioAssay AID602438 (Sanford-Burnham Center for Chemical Genomics, 2012)
Among all 360,000 compounds or so, about 3,100 (0.86%) were called active. The sample holds actives, similar compounds and a random draw of the others, so the mix is not that of the screen.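 Rule for the calls: active = inhibition or corrected inhibition above about 18%, plus a signal ratio from 0.5 to 1.5 (limit read from the data, passing the limit was not always enough); inactive = the rest.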

molecular target: Neuropilin-1 (Homo sapiens) (UniProt O14786); assay: modulators of CendR peptide binding to NRP-1, primary screen, biochemical, fluorescence polarization, uHTS (AID 602438); details: FAM-RPARPAR peptide binding to NRP-1, fluorescence polarization; at 25 µM; hits give high values
Sequence (O14786 whole entry, looked up): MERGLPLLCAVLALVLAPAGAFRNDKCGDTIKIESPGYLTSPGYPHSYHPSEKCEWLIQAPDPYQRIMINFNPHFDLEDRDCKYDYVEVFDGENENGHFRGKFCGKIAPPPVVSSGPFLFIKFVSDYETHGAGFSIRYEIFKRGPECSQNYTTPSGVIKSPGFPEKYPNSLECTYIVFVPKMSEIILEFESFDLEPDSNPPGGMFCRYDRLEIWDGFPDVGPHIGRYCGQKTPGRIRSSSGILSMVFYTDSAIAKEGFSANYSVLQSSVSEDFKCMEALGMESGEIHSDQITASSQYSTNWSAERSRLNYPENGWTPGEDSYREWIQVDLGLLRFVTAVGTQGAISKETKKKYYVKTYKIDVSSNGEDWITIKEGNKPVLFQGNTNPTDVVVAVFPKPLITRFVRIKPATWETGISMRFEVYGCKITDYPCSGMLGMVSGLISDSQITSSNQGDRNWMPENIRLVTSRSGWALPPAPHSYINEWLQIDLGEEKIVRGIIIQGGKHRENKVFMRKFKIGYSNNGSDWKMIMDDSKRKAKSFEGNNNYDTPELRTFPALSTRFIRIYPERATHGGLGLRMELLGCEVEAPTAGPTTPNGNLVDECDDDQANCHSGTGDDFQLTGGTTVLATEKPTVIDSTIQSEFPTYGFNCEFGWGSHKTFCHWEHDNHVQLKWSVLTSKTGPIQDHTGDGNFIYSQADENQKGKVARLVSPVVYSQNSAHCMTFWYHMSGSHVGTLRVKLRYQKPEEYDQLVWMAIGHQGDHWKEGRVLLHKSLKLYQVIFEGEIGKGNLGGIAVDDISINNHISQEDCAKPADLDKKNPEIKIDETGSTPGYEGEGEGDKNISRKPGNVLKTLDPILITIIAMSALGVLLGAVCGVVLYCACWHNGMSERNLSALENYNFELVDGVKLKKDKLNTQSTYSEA

SMILES	inhibition
COc1cccc(/C=N/NC(=O)C(=O)N2CCCC2)c1	-7.9% (inactive)
O=c1nc(NO)ccn1C1CCCO1 (stereo unspecified)	7.6% (inactive)
CCOC(=O)N1CCN(C(=O)Cn2cnc3ccccc3c2=O)CC1	3.1% (inactive)
Cc1ccc(-c2nc(CS(=O)CC(=O)N3CCN(c4ncccn4)CC3)c(C)o2)cc1 (stereo unspecified)	-11.2% (inactive)
Cc1ccc(C=O)c([B-](F)(F)F)c1	-8.7% (inactive)
O=C(O)CSCc1ccc(C(=O)O)o1	-7.1% (inactive)
Cc1ccc(S(=O)(=O)N2CCC(=O)N([C@H](COCc3ccccc3)C(C)C)CC2)cc1	-3.6% (inactive)
CCCCC1=CC2=CC(=O)C(C)(OC(=O)CC)C(=O)C2=CN1CCCOC(C)C (stereo unspecified)	29.4% (active)
COc1ccc(CN2[C@@H](CC(=O)O)c3cc(F)ccc3S2(=O)=O)cc1	26.2% (active)
Cc1ccc(OCc2nnc(NC(=O)OCC(C)C)s2)cc1	19.5% (active)
C=C1C(=O)OC2C1CCC(C)=CCCC1(C)OC21 (stereo unspecified)	-0.7% (inactive)
CCCc1cc(=O)oc2c(C)c(OC(C)C(=O)NCC(O)c3ccccc3)ccc12 (stereo unspecified)	22.4% (active)
CCOc1ccc(CCNC(=O)CSc2cc(=O)n(C)c3ccc(Cl)cc23)cc1OCC	4.1% (inactive)
Cc1cc(N2C(=O)c3ccc(C(=O)NCc4ccccc4)cc3C2=O)no1	-12.4% (inactive)
NC(=O)COc1ccccc1C(=O)NC12CC3CC(CC(C3)C1)C2	-2.6% (inactive)
COc1ccc(C(=O)COC(=O)COc2ccc(C)c(C)c2)cc1	33.9% (active)
CCN(CC)C(=O)c1nc[nH]c1C(=O)N(C)Cc1ccccc1	29.2% (active)
O=P(c1cccs1)(c1cccs1)c1cccs1	6.4% (inactive)
Cc1cccc(N2CCN(C(=O)c3cnn4c(C(F)F)cc(-c5ccccc5)nc34)CC2)c1C	3.9% (inactive)
CCCc1nnc(NC(=O)CCC(=O)NC2CC2)s1	-3.9% (inactive)
COc1ccccc1C1C(C(N)=O)=C(C)Nc2nc(CCCO)nn21 (stereo unspecified)	3.8% (inactive)
COC(C[C@@H](O)C[C@H](O)[C@H](C)OCc1ccccc1)OC	-8.8% (inactive)
CCOC(=O)C1(O)CC(C)=NN1C(=O)c1cccc(Br)c1 (stereo unspecified)	26.7% (active)

SMILES	inhibition
CCCCC(=O)N(C)c1c(CC)nc2c(OCc3ccc(S(C)(=O)=O)cc3)cccn12	1.6% (inactive)
CC(=O)/C(=N\Nc1ccc(Cl)cc1Cl)Sc1cccc2cccnc12	61.1% (active)
COc1ccc(CNC(=O)C2CCN(C(=O)c3ccco3)CC2)cc1	-1% (inactive)
CC(=O)c1c(N)n(C)c(=O)n(C)c1=O	5.8% (inactive)
CCN(CC(=O)Nc1c(F)cccc1F)C(=O)c1ccc(-c2ccccc2)cc1	4.3% (inactive)
Cc1ccc(S(=O)(=O)N(C)c2ccc(OCC(=O)OCc3ccc(C#N)cc3)cc2)cc1	-6.5% (inactive)
COc1ccc([N+](=O)[O-])cc1N(CC(O)Cn1nnc2ccccc21)S(=O)(=O)c1ccc(C)cc1 (stereo unspecified)	7% (inactive)
CCOC(=O)N1CCN(CC(=O)Nc2ccc(F)cc2)CC1	-14.8% (inactive)
CC(C)(C)S(=O)(=O)c1ccccc1-c1noc(-c2ccccc2)c1C(N)=O	42.7% (active)
CCN(CC)S(=O)(=O)c1ccc(CNC(=O)CN2C(=O)NC3(CCc4ccccc43)C2=O)cc1 (stereo unspecified)	-10.1% (inactive)
CC1CCCCC12NC(=O)N(CC(=O)Nc1ccc(S(=O)(=O)Nc3ncccn3)cc1)C2=O (stereo unspecified)	-8.9% (inactive)
COC(=O)c1cccc(N(C(=O)CNC(=O)c2cccs2)C(C(=O)NCC2CCCO2)c2ccc(OC)c(OC)c2)c1 (stereo unspecified)	6.4% (inactive)
O=C(CSc1nnc(-c2cnccn2)n1Cc1ccco1)c1ccc(Cl)c(Cl)c1	3.3% (inactive)
Cc1ccc(OCCNC(=O)CCNS(=O)(=O)c2ccc(Br)cc2)cc1	4.5% (inactive)
COC(=O)c1ccc(C(=O)Nc2cc(Cl)ccc2Cl)cc1NC(=O)c1ccccc1C	-6% (inactive)
CC(=O)NC(CC(=O)Nc1nc(-c2ccccc2)c(C(C)=O)s1)c1ccccc1 (stereo unspecified)	-4.6% (inactive)
Cc1ccc(C(=O)N/N=C\c2cc(Br)c(Br)o2)cn1	28.3% (active)
CCCC(C(=O)n1nc(C)cc1C)C(NS(=O)(=O)c1ccc(C)cc1)c1ccccc1 (stereo unspecified)	-0.9% (inactive)
COc1ccc(-c2ccc3nnc(SCC(=O)Nc4ccc(NC(C)=O)cc4)n3n2)cc1	-19% (inactive)
CC(=O)N1c2ccc(S(=O)(=O)N3CCC(C(=O)NC4CCCCC4C)CC3)cc2CC1C (stereo unspecified)	21.3% (active)
CCc1cc(=O)oc2c(C)c(OCC(=O)NCCN3CCOCC3)ccc12	10.3% (inactive)
O=C(O)C1CCCN1c1nc(Cl)ccc1[N+](=O)[O-] (stereo unspecified)	-0.9% (inactive)
CCOc1ccc(-c2nc(C)sc2CC(=O)O)cc1	0.2% (inactive)
